HCMV inh: qHTS Assay for inhibitors of the human cytomegalovirus (HCMV); AID 1259415, 2018; HFF cells, HCMV-luciferase reporter, 72 h; hits give low values; actives 4.5% (n = 410,000); activity change, negative = inhibition, % at 57.5 µM; in the data active means activity change below about -60%; inconclusive means no clear call, values can overlap the other calls; inactive means above about -39%
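HFF cells seeded 16 h at 37C, treated with compounds, infected with luciferase-reporter HCMV at MOI 1 PFU/cell; luciferase read at 72 h post infection, normalized to buffer-only and Salinomycin controls.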
Vaccinia Venus: qHTS for Stage-Specific Inhibitors of Vaccinia Orthopoxvirus: Venus Reporter Primary qHTS; Vaccinia virus Venus reporter expression, fluorescence; Potency, µM (series often up to 36.5 µM), for the others: top-dose activity change, negative = inhibition, actives largely listed as inhibitors; actives 0.46% (n = 330,000); calls by dose curve; tested in A549 cells; further: potency means the concentration at half of the fitted maximal effect; nearly all actives have a fitted effect of over 30% in size
HCV inh: qHTS Assay for Inhibitors of Hepatitis C Virus (HCV). actives 3.4% (n = 340,000). Potency, µM (titrated, usually from 41.8 µM), without a hit: top-dose activity change, negative = inhibition, hits mostly inhibitors. Huh7.5.1 HCVcc-Cre infection, luciferase reporter, 44 h; active means well fitted inhibition curve with a large enough effect; inconclusive means small, poorly fitted or top-dose-only effect, or another doubt; inactive means no such curve, though single readings can be large or run the other way; further: potency means the concentration at half of the fitted maximal effect
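Infectious HCV cell culture screen: compound-treated cells (1,000/well, pre-plated 4 h) are infected with HCVcc-Cre at roughly 0.5 moi and grown 44 h. Infection is quantified by luciferase signal after 15 min substrate incubation at room temperature.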
VACV mCherry inh: qHTS for Stage-Specific Inhibitors of Vaccinia Orthopoxvirus: mCherry Reporter Primary qHTS | Potency, µM (series often up to 36.5 µM), without a hit: top-dose activity change, negative = inhibition, hits mostly inhibitors | actives 0.63% (n = 310,000) | AID 720579, 2013 | Vaccinia virus mCherry reporter infection, fluorescence; calls by dose curve; tested in A549 cells; further: potency means the concentration at half of the fitted maximal effect; nearly all actives have a fitted effect of over 35% in size
FMDV inh: High Throughput Screening for Foot and Mouth Disease Virus Antivirals; FMDV antiviral cell-based qHTS; Potency, µM (series often up to 57.9 µM), without a hit: top-dose activity change, negative = inhibition, actives largely listed as inhibitors; actives 1.2% (n = 410,000); calls by dose curve; tested in HEK293T cells; further: read-out not given here; potency means the concentration at half of the fitted maximal effect; nearly all actives have a fitted effect of over 45% in size
* marks the source's active call; other numbers are inactive results; i = inactive; ? = inconclusive; / = no result shown; [ ] = dose if it differs, or a comment. The list is not random: actives were taken first. Their share in the collection is about 7.3%. On the % scale 0 is the no-effect control and ±100 the full control effect.

SMILES | HCMV inh | Vaccinia Venus | HCV inh | VACV mCherry inh | FMDV inh
O=C(Nc1cccnc1)c1cc2c(s1)-c1ccccc1OC2 | -62* | / | ? | / | 5%
O=C(Nc1nc(-c2ccccc2)cs1)c1cccc([N+](=O)[O-])c1 | 4 | / | 13µM* | / | -18%
N#Cc1ccc(CN2CCN(C(=O)c3ccc(S(=O)(=O)NCc4ccco4)cc3)CC2)cc1 | 0 | / | 6.3µM* | / | ?
O=C(Nc1ccc(Br)cc1)c1ccc(F)c(S(=O)(=O)N2CCN(c3ccccn3)CC2)c1 | -89* | -30% | 7.1µM* | -11% | ?
CCCCCCCc1nc2sc3c(c2c(=O)n1N)CC(C)(C)OC3 | 0 | 2% | 3% | 11% | -21%
Cc1ccc(C(=O)Nc2ccccc2-c2ccccc2)cc1S(=O)(=O)Nc1cccc(C)c1C | -34 | ? | 10µM* | -29% | -7%
O=C(NNC(=S)NC(=O)c1ccc(Br)cc1)c1ccc([N+](=O)[O-])cc1 | 62 | / | -18% | / | 0%
O=C(CC1C[C@H](C(=O)N2CCCCC2)[C@@]2(CCc3ccccc3)c3[nH]c4ccccc4c3CCN2C1=O)NCCc1ccccn1 (stereo partly drawn) | -26 | ? | -7%[8.37 µM] | 10µM* | -8%
Cc1ccc(NC(=O)c2cnc(SCC(=O)N3CCCc4ccccc43)n(C)c2=O)cc1C | ? | -14% | / | i | -17%
O=C(O)c1ccc(NC(=O)c2ccc(Cl)c(S(=O)(=O)N3CCCCCC3)c2)cc1 | 1 | -2% | / | -7% | -9%
Cc1[nH]n(-c2ccccc2)c(=O)c1/C=N/NC(=O)c1ccccc1F | -94* | / | ? | / | 43%
CCC(CC)C(=O)NC1CC(=O)N(c2ccc3c(c2)OCCO3)C1 (stereo not drawn) | 14 | -2% | / | 3% | -19%
CCOC(=O)c1ccc(P(=O)(c2ccccc2)c2ccccc2)cc1 | -97* | / | 0% | / | 8%
COc1ccc(-c2nc3sc(CCNC(=O)C(=O)Nc4cccc(NC(C)=O)c4)c(C)n3n2)cc1 | -32 | ? | / | -19% | 16%
CCn1ccc(=N)cc1 | 19 | -19% | -25% | / | -14%
CC(C)Oc1ccccc1OC1(C)CCN(Cc2ccc(OC(F)(F)F)cc2)C1 (stereo not drawn) | 1 | ? | / | -20% | -22%
OCCN1CCN(CCCN2c3ccccc3Sc3ccc(C(F)(F)F)cc32)CC1 | -16 | ? | ? | -15% | ?
Cc1ccc(-c2[nH]nc(N)c2N=Nc2ccccc2C)cc1 | -65* | ? | ? | ? | 3%
O=C(c1cccc(S(=O)(=O)N2CCN(c3ccccc3)CC2)c1)N1CCCC(C(F)(F)F)C1 (stereo not drawn) | -91* | -19% | ? | -28% | ?
Cc1ccc(-n2[nH]c(C)c(/C=N/Nc3ccc([N+](=O)[O-])cc3[N+](=O)[O-])c2=O)cc1C | -40 | -23% | -13% | -24% | 10µM*
NCc1ccccc1Sc1ccccc1CO | -18 | / | / | / | /
C/C(=N\Nc1cccc2cccnc12)c1ccccn1 | 196 | -10% | 6.3µM* | i | -77%
O=c1[nH]c(Nc2ccc3c(c2)OCCO3)nnc1Cc1ccccc1 | -73* | 1% | -2% | -9% | -6%
CC(=O)N/C(N)=N/c1nc2cc([N+](=O)[O-])ccc2o1 | -66* | -22% | 1% | -1% | 51%
CCCc1nc(SCc2ccccn2)c2c(=O)n(C)c(=O)n(C)c2n1 | ? | -19% | 10µM* | -3% | -2%
SMILES | HCMV inh | Vaccinia Venus | HCV inh | VACV mCherry inh | FMDV inh
O=C(CN1C(=O)c2cccnc2Oc2ccc(Cl)cc21)N1CCCC1 | -34 | -4% | 8% | -14% | -6%
COc1ccc(OC)c(NC(=O)c2cn(CC(C)C)c(=O)c3cc(OC)c(OC)cc23)c1 | -20 | 1% | / | -17% | -28%
Cc1ccc(C(=O)NCC(=O)OCC(=O)Nc2ccc3[nH]c(=O)[nH]c3c2)cc1 | -14 | -1% | -2% | -16% | -14%
CC(C)(C)NC(=O)C(c1ccc(-c2ccccc2)cc1)N(C[C@H]1CC[C@@H]([C@@H]2CC[C@H](CO)O2)O1)C(=O)c1ccc2ccccc2c1 (stereo partly drawn) | -100* | -10% | ? | -7% | 0%
Cc1nc(NC(C)c2ccccc2)c2oc3ccccc3c2n1 (stereo not drawn) | -65* | ? | 6.3µM* | ? | 13µM*
Cc1ccc(NC(=O)Cn2c(=O)n(CCCS(=O)(=O)C3CCCCC3)c(=O)c3ccccc32)cc1F | -16 | 9% | / | -4% | -18%
Cc1cccc(C(=O)Nc2cccc3c2CCCC3)c1 | -101* | -1% | 21% | -12% | 23%
Cc1nnc(N2CCCC(C(=O)NCc3ccccc3)C2)c2nn(-c3ccccc3)c(C)c12 (stereo not drawn) | 1 | -18% | / | -20% | 9%
CCCCN1C(=O)C(CC(=O)NC2CCCC2)CC(C(=O)N2CCCCCC2)=C1C (stereo not drawn) | 5 | / | / | / | /
O=C1c2ccccc2C(=O)N1OS(=O)(=O)c1ccc(F)cc1 | -7 | / | 2% | / | ?
CCOc1cc(S(=O)(=O)Nc2ccccc2CC)ccc1Cl | -30 | -14% | 10µM* | -3% | 9%
O=C(NCC1COc2ccccc2O1)c1cccc(S(=O)(=O)N2CCN(c3ccccc3)CC2)c1 (stereo not drawn) | -76* | -25% | ? | -24% | -22%
Cc1ccc(NC(=S)NC2CCN(Cc3ccccc3)CC2)cc1 | ? | -18% | ? | -30% | -24%
Cc1c(Cl)ccc2c(C(O)CBr)cc(-c3ccccc3)nc12 (stereo not drawn) | -39 | -14% | 10µM* | -5% | ?
O=C(c1cc(S(=O)(=O)N2CCN(c3ccccc3)CC2)ccc1Cl)N1CCCC(C(F)(F)F)C1 (stereo not drawn) | -82* | -29% | 7.9µM* | -8% | ?
C=CCNc1sc(C(=O)c2ccc(C)cc2)c(N)c1C#N | -21 | -14% | ? | / | -18%
Cc1nc(-c2ccccc2)nc(Cl)c1Cl | -17 | -3% | 25% | i | 12%
CC1CCCc2cc(OS(=O)(=O)C(F)(F)F)ccc2OC(=O)CC1 (stereo not drawn) | -5 | / | / | / | /
OCC1(Cc2cccc(C(F)(F)F)c2)CCN(Cc2cc(F)cc(F)c2)CC1 | -62* | ? | ? | -24% | -9%
Cc1cc(N2CCN(c3nc4ccccc4s3)CC2)n2ncnc2n1 | -102* | / | 3.2µM* | / | 11µM*
CC1CCC(C(C)C)C(OC(=O)Cn2c(-c3ccc(Br)cc3)[n+](C)c3ccccc32)C1 (stereo not drawn) | -99* | 13µM* | ? | 11µM* | ?
COc1ccc(-c2c(C)nn3c(NC4CCCC4)cc(C)nc23)cc1OC | ? | / | 10µM* | / | ?
Cc1cc(N/N=C/c2ccc(O)c(C)c2O)nc(-c2ccccc2O)n1 | -103* | 13µM* | ? | 10µM* | -16%
COc1ccc(C(=O)/C=C2/C(=O)Nc3ccccc32)cc1 | -13 | / | -1% | / | 3.2µM*

Assay outcomes deposited in PubChem by National Center for Advancing Translational Sciences (NCATS).
